In ChEMBL document CHEMBL3433997, “St. Jude Leishmania screening dataset” (2016):

molecular target: Glucose transporter (Leishmania mexicana) (UniProt O61059); experiment: ST_JUDE_LEISH: Cytotoxicity at 2uM final concentration against transgenic Leishmania Mexicana promastigotes LmGT2 that are glucose transport deficient and complemented with the L. Mexicana glucose transporter 2. Activity is measured by DNA content using SYBR green in vitro; format: functional

Compound	inhibition
O=C(NC1CCCCN(Cc2ccccc2O)C1)c1cccc(Cl)c1 (configuration not stated)	-1.89%
CC(C)Nc1nc(NCCc2c[nH]cn2)nc(NCc2cccc3ccccc23)n1	-2.34%
Fc1cc(Cl)ccc1Nc1ccnc2cc(-c3ccc(CN4CCCCC4)o3)ccc12	0.77%
COc1ccc2c(=NN=Cc3ccncc3)cc(C)[nH]c2c1	3.63%
NC1=NC2(CCCCC2)N(OCCCCCCc2ccccc2)C(N)=N1	0.69%
Cc1cc(NC(=O)c2ccsc2)ccc1OC1CCN(Cc2ccc(F)cc2)CC1	1.6%
N#Cc1ccc(-c2ccc(C(=O)NCCCCN3CCC(c4cc(Br)c5c(c4O)CCCC5)CC3)cc2)cc1	-0.42%
Cc1cccc(C(=O)Nc2ccnc(N3CCCN(Cc4cccc(O)c4)CC3)c2)c1	-0.7%
Oc1ccc2[nH]c(-c3cccc(F)c3)nc2c1CN1CCC(N2CCCC2)CC1	4.9%
Cc1cc(Oc2cc(NC(=O)c3sc4ncn(Cc5ccccc5F)c(=O)c4c3C)cc([N+](=O)[O-])c2)ccc1Cl	1.68%
CCOc1ccc(-c2nonc2NC(=O)c2ccccc2Cl)cc1OCC	2.27%
CCCCCCN1CCCN(Cc2cccc(C(=O)Nc3ccc(C(C)(C)C)cc3)c2)CC1	0.65%
CCCCCOc1c(CCC)cc(Cc2cnc(N)nc2N)cc1CCC	4.12%
CNCCNCc1cccc(-c2cccc(-c3nc4cc(F)ccc4[nH]3)c2)c1	7.49%
NCCCOc1cnc(-c2ccccc2)c2nc(-c3nonc3N)n(CCc3ccccc3)c12	1.33%
CCCCCCCCOc1c(OCC)cc(Cc2cnc(N)nc2N)cc1OCC	2.94%
CC(=O)N(C)c1ccc(C(=O)Nc2cccc(-c3cccc(-c4nc5cc(C(F)(F)F)ccc5[nH]4)c3)c2)cc1	5.77%
